Screens from PubChem.
Shown are actives, neighbours in structure and some others; about 4.9% of the full set was active somewhere.
USP8 inh: blocks human USP8 ubiquitin-rhodamine cleavage. purified USP8, Ub-rhodamine cleavage fluorescence, 30 min. 47,000 compounds, 4.2% hits. P40818. inhibition, % at 20 µM
Target sequence (P40818 whole entry, looked up): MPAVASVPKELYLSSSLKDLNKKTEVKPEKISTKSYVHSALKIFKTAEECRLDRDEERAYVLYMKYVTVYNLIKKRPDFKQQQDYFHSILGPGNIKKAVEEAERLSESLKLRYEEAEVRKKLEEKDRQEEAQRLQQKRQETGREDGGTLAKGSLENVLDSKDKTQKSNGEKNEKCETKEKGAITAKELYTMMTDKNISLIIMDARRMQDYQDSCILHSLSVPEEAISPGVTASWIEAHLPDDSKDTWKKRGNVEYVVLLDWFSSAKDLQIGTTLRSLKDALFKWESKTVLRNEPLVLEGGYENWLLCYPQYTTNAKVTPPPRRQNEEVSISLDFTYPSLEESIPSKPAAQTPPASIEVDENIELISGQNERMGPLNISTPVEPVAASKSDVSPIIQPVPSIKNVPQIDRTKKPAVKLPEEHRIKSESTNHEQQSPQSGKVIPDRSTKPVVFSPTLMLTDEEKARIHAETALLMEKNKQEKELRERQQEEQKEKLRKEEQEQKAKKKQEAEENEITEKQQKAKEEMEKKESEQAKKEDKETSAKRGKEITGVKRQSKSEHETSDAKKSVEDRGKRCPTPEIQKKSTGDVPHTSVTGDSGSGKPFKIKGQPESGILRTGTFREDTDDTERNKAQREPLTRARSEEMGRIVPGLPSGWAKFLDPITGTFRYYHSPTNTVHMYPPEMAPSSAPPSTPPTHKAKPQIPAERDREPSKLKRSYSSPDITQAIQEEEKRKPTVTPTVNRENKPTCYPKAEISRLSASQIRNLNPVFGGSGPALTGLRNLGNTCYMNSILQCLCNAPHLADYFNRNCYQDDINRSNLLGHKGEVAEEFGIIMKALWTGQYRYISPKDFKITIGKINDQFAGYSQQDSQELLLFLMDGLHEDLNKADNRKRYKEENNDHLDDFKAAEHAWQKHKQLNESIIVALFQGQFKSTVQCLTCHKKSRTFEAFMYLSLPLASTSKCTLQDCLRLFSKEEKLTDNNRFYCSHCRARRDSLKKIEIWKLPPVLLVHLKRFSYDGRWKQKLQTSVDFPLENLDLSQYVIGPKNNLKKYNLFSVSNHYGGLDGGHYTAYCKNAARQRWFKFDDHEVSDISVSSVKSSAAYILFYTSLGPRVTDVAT
OTUD3 block: human OTUD3 deubiquitinase inhibition | Q5T2D3 | purified OTUD3, Ub-rhodamine fluorescence, 2 h | inhibition, % at 25 µM | 47,000 compounds, 0.7% hits | AID 1645858
UCHL1 block: blocks human UCHL1 ubiquitin-rhodamine cleavage | 47,000 compounds, 0.2% hits | P09936 | inhibition, % at 20 µM | AID 1645859 | purified UCHL1, Ub-rhodamine cleavage fluorescence
USP7 block: blocks human USP7 ubiquitin-rhodamine cleavage; inhibition, % at 20 µM; 47,000 compounds, 0.3% hits; AID 1645854; purified USP7, Ub-rhodamine cleavage fluorescence
USP10 block: blocks human USP10 ubiquitin-rhodamine cleavage; Q14694; purified USP10, Ub-rhodamine fluorescence, 60 min; inhibition, % at 20 µM; 47,000 compounds, 1.1% hits
The depositor's hits bear a star. Cut-off read from the data, not from the text of the source: active = inhibition above about 30%; inactive = the rest.

SMILES	USP8 inh	OTUD3 block	UCHL1 block	USP7 block	USP10 block
O=C(Nc1ccc(N2CCC(n3cccc3)CC2)cc1)c1ccccc1	30*	-1	1	8	15
Cc1nccn1-c1cncc(C2CCCN2C(=O)Cc2c[nH]c3ccccc23)n1 (stereo unspecified)	10	15	-2	1	-4
CCN(c1ccccc1)S(=O)(=O)c1nnc(NC(=O)COc2ccc(Cl)cc2)s1	39*	-46	-4	7	0
Cc1nn(-c2ccc(Cl)cc2)c2[nH]c(=O)c(CNCC3CCCO3)cc12 (stereo unspecified)	86*	-170	4	5	4
Cc1cc(C)n(-c2ncnc3c2cnn3-c2ccc(F)c(F)c2)n1	-1	-1	-1	2	2
Cc1cccc(-n2nnc(-c3nc(-c4ccc(Cl)cc4)no3)c2N)c1	12	-11	-3	4	-2
CC(Nc1ncnc2cc(-c3ccc(Cl)cc3)sc12)c1ccccn1 (stereo unspecified)	57*	3	0	5	14
COc1ccc(-c2ccc(SCc3nc(-c4ccccc4Cl)no3)nn2)cc1OC	-300	-13	2	-1	-8
COc1cccc(CNC(=O)c2snc(-c3ccccn3)c2N)c1	6	8	5	9	4
O=C(Cc1nnc(NC(=O)Nc2cc(F)ccc2F)s1)NCc1ccccc1	12	21	-4	3	13
COc1ccccc1NC(=O)CN1CCc2ccccc2C1	-1	16	2	5	1
COC[C@H]1CCCN1C(=O)CC[C@H]1CNC(=O)[C@@H]2[C@@H](CCN2C(C)C)N1C	41*	11	6	-1	1
O=C(Nc1ccc2cn[nH]c2c1)c1cc(-c2ccco2)on1	41*	-17	11	-19	-1
CCOc1ccccc1-c1cc(C(=O)Nc2ccc3c(c2)OCCO3)c2ccccc2n1	-198	0	3	5	-1
O=C(Nc1ccccc1-c1nc(-c2ccccn2)no1)c1cc(Cl)ccc1Cl	83*	3	7	19	15
O=C(Nc1ccc2[nH]c(=O)[nH]c2c1)c1cc2c(s1)CCCCC2	53*	14	-6	7	-9
COC(=O)C1CCN(C(=O)CC[C@H]2CNC(=O)[C@@H]3[C@@H](CCN3Cc3ccccc3)N2C)CC1	19	-2	7	-20	3
CCN1CCN(C(=O)c2ccc3c(c2)NC(=O)C2CCCCN32)CC1 (stereo unspecified)	-10	-7	1	3	-4
CC1=NOC(CNC(=O)Nc2cccc(F)c2C)C1 (stereo unspecified)	0	-7	-3	0	1
O=C(CCCn1c(=O)[nH]c2ccc(Br)cc2c1=O)N1CCc2ccccc2C1	9	6	6	-13	6
O=C(OC1CSc2nc3ccccc3n2C1)c1ccc([N+](=O)[O-])o1 (stereo unspecified)	64*	5	11	-38	40*
COc1cccc(OCC(O)CNc2ccc(Cl)cc2)c1 (stereo unspecified)	37*	-3	2	-80	3
COc1ccc(CCNCc2cc3c(C)nn(-c4ccc(Cl)cc4)c3[nH]c2=O)cc1OC	78*	6	0	5	-1
NS(=O)(=O)c1cccc(NC(=O)/C=C/c2cn(-c3ccccc3)nc2-c2cccc([N+](=O)[O-])c2)c1	71*	5	5	19	63*
O=C(NCc1ccccc1Cl)C1CCn2c(nc3ccccc32)C1 (stereo unspecified)	-1	-2	-2	-4	-3
N#Cc1ccccc1NC(=O)Cc1cccc2ccccc12	-285	15	3	1	1
CNC(=O)Cc1ccc(NC(=O)/C=C/c2cn(-c3ccccc3)nc2-c2ccc(F)cc2)cc1	34*	0	1	7	10
O=C(Nc1ccc(F)cc1)c1ccc(N2CCCCS2(=O)=O)cc1Cl	0	6	-2	-1	1
COc1ccc2cc3c(nc2c1)OC(=O)N(Cc1ccccc1F)C3	37*	1	-1	10	3
COC[C@H]1CCCN1C(=O)CC[C@H]1CNC(=O)[C@@H]2[C@@H](CCN2C2CCOCC2)N1C	40*	14	7	-7	0
